From PubChem BioAssay AID430 (Sanford-Burnham Center for Chemical Genomics, 2006) come the findings set out here.

The whole screen tested about 63,000 compounds, of which about 1,100 (1.7%) were called active. The sample as a whole holds a higher share of actives than the screen did. Results with a measured potency or affinity are listed apart. Values without a mark were called inactive. Cut-off read from the data, not from the text of the source: active = cytotoxicity above about 50%; inactive = the rest.

This test is described as follows: HPDE-C7 pancreatic duct cell viability loss – fluorescence, HTS (AID 430).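 Note: cells exposed to compound for 48 hours before viability readout; 0% = vehicle and 100% = reference cytotoxic drug.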 Conditions: HPDE-C7 pancreatic duct cells viability, at 10 µM, hits give high values.
As for `CCOC(=O)c1c(C)[nH]c(C(=O)OC/C(O)=C(\C#N)c2nc3ccccc3[nH]2)c1C`, the cytotoxicity was 89.8% (active).

Regarding `COc1cccc(C2(O)CCN(C(=O)C3CCC3)CC2)c1`, the cytotoxicity was -6.9%.

Turning to `Cc1csc(NC(=O)CSc2nc(C)cs2)n1`, the cytotoxicity was 3.7%.

For `CCn1c2ccccc2c2cc(N)ccc21`, the cytotoxicity was 15.8%.

Consider `CCN(CC)C(=O)C1CCCN(C/C(C)=C/c2ccccc2)C1` (stereo unspecified), for which the cytotoxicity is -8.8%.

With `CCCCc1ccc(NC(=O)CSC2=C(C#N)C(c3ccco3)C3=C(CCCC3=O)N2)cc1` (stereo unspecified), the cytotoxicity is 72.2% (active).

As to `O=C(Nc1ccc(N2CCN(C(=O)c3ccco3)CC2)c(Cl)c1)c1cccs1`, the cytotoxicity is 16.9%.

As for `Cc1ccc(Cl)cc1N1CCN(Cc2nc3c(c(=O)[nH]c(=O)n3C)n2Cc2ccccc2F)CC1`, the cytotoxicity is 112% (active).

With `O=C(Nc1nnc(-c2ccccc2Cl)o1)c1ccc(S(=O)(=O)N2CCCCCC2)cc1`, the cytotoxicity was 53.6% (active).

With `O=C(CSc1nnc(-c2ccc(Cl)cc2)n1Cc1ccco1)c1cccs1`, the cytotoxicity is -6.2%.

Turning to `COc1ccc(-c2cc(-c3ccccc3O)[nH]n2)cc1OC`, the cytotoxicity was 51.6% (active).

Regarding `O=C(CCc1nc2ccccc2[nH]1)Nc1ccccc1`, the cytotoxicity was -8.6%.

For `CCCc1nc(NC2CCCCC2)c(C#N)c2c1COC(C)(C)C2`, the cytotoxicity is -4.4%.

Consider `OCc1ccnc2c(O)cccc12`, for which the cytotoxicity is -13.3%.

With `c1cncc(-c2nnc(SCc3nc4ccccc4[nH]3)o2)c1`, the cytotoxicity is -14.6%.

Consider `COc1ccc(Cl)cc1NC(=O)Cn1c(=O)n2nc(C)nc2c2ccccc21`, for which the cytotoxicity is 7.2%.

Consider `CCCCN(CCCC)S(=O)(=O)c1ccc(C(=O)Nc2nnc(COC)o2)cc1`, for which the cytotoxicity is 75.3% (active).

For `Clc1cc(Cl)c2nc(N3CCCCC3)sc2c1`, the cytotoxicity was -1.2%.

With `Cc1oc(-c2ccc(F)cc2)cc1-c1nn2c(-c3ccco3)nnc2s1`, the cytotoxicity was -18%.

For `COc1ccc2[nH]c(=O)c(CN(Cc3ccco3)C(=O)c3ccccc3)cc2c1`, the cytotoxicity was -8.8%.

`CCCCNC(=O)c1ccccc1C(=O)NCCCC`: the cytotoxicity was -5.7%.

Regarding `O=C1CC(c2ccccc2)Sc2ccccc2N1` (stereo unspecified), the cytotoxicity is -15%.

For the compound `Cc1nn(CCCNC(=O)C2CCCO2)cc1Br` (stereo unspecified), the cytotoxicity is -8.3%.

`COC(=O)C1=C(C)N(c2ccc(F)c(Cl)c2)C(=O)C1`: the cytotoxicity was -5.3%.

Turning to `O=S(=O)(c1ccc(Br)cc1)N1CCn2c(nc3ccccc32)C1`, the cytotoxicity is 1.5%.

On to `CC(=O)Nc1ccc(NC(=O)c2c(C)nc3ccccn23)cc1`, for which the cytotoxicity was 6.8%.

For `Cc1csc(SCc2nnc(-c3ccccc3Br)o2)n1`, the cytotoxicity was -11.9%.

In the case of `O=S(=O)(NCc1ccco1)c1cccc2cccnc12`, the cytotoxicity is 15.9%.

`CCCN(CCC)c1nc2ccccc2nc1C(C#N)C(=O)OCCOC` (stereo unspecified): the cytotoxicity is -8.9%.

Consider `Cc1cc(=O)oc2c(N)c(O)ccc12`, for which the cytotoxicity is 3.2%.

Regarding `CCCCn1c(NC(=O)c2ccccc2Cl)c(C#N)c2nc3ccccc3nc21`, the cytotoxicity is 61.7% (active).

Turning to `Cc1nn(C)c(C)c1CNC(=O)c1nn2c(c1Cl)NC(c1cccs1)CC2C(F)(F)F` (stereo unspecified), the cytotoxicity is -0.2%.

Turning to `Cc1ccc2oc(-c3ccc(NC(=O)c4cccnc4)cc3)nc2c1`, the cytotoxicity is 51.4% (active).

As to `CCCC(c1nnnn1Cc1ccc(F)cc1)N1CCN(C2CCCCC2)CC1` (stereo unspecified), the cytotoxicity is 10.8%.

Turning to `Cc1cc(NC(=O)CCc2ccc(C)o2)no1`, the cytotoxicity is -11.8%.

`CCN1CCN(c2ncc3c(n2)CC(c2cc(OC)c(OC)c(OC)c2)CC3=O)CC1` (stereo unspecified): the cytotoxicity is 58.9% (active).

As for `CCOC(=O)Nc1ccc2c(c1)N(C(=O)CCN1CCOCC1)c1ccccc1S2=O` (stereo unspecified), the cytotoxicity was 85.2% (active).

Consider `CCCC(=O)Nc1nnc(-c2ccc(Cl)s2)o1`, for which the cytotoxicity is 1.2%.

As to `CC(=O)Nc1ccc(S(=O)(=O)NCC2CCC(C(=O)N3CCCCCC3)CC2)cc1` (stereo unspecified), the cytotoxicity is -6.2%.

In the case of `CCOC(=O)c1c(C2CCN(C(=O)OCC)CC2)nc2ccccn12`, the cytotoxicity is 0%.

For `COc1cccc(Oc2cn[nH]c2-c2ccc(O)cc2O)c1`, the cytotoxicity is 36%.

In the case of `CCOC(=O)C1=C(C)NC(C)=C(C(=O)OCC)C1c1ccc(OC)cc1`, the cytotoxicity was 11.1%.

For the compound `COCCn1c(=N)c(C(=O)NCCc2ccccc2)cc2c(=O)n3cccc(C)c3nc21`, the cytotoxicity was -51.7%.

In the case of `O=S(=O)(c1cc(C(F)(F)F)ccc1Cl)N1CCCCCC1`, the cytotoxicity is -4%.

`O=C(Nc1ccccc1)OCCOc1ccccc1`: the cytotoxicity is -17.6%.

With `O=C1c2ccccc2C(=O)N1CCSc1nncs1`, the cytotoxicity is -8.3%.

Regarding `Cc1cc(N2CCN(C/C=C/c3ccccc3)CC2)n2ncnc2n1`, the cytotoxicity was -6.5%.

Consider `Nc1nc(NC(=O)c2cccnc2)nn1-c1ccccc1`, for which the cytotoxicity was 3.1%.

As to `CCCn1c(NCc2ccco2)nc2ccccc21`, the cytotoxicity is 2%.

As for `CCOC(=O)Cn1nc(-c2ccc(Cl)cc2)cc1N`, the cytotoxicity is 10.3%.

Regarding `Cc1nc(-c2cn[nH]c2)c2cc(C)oc2n1`, the cytotoxicity is 1.2%.

On to `CCOc1ccc(N2C(=O)c3ccc(C(=O)OCc4c(C)noc4C)cc3C2=O)cc1`, for which the cytotoxicity is -3.6%.

`O=C(N1CCOCC1)N1CCN(c2ccccn2)CC1`: the cytotoxicity was -15.7%.

Take `c1ccc(Nc2nc(N3CCCCC3)nc(N3CCNCC3)n2)cc1`: the cytotoxicity is 71.8% (active).

On to `C=C(C)COc1ccc(-c2nc(N)ncc2Oc2ccc(OC)cc2)c(O)c1`, for which the cytotoxicity was -10.3%.

Turning to `c1nc(NCCN2CCOCC2)c2sc3nc(N4CCOCC4)c4c(c3c2n1)CCC4`, the cytotoxicity was 16.6%.

With `COc1ccc(C2=Nn3c(nnc3-c3ccccn3)SC2)cc1OC`, the cytotoxicity is -0.7%.

With `COCCOC(=O)c1[nH]c2c(c1C)C(=O)CC(c1ccccc1)C2` (stereo unspecified), the cytotoxicity is 50.6% (active).

`CCC(=O)NC1=C(C#N)C2(CCCC2)Cc2ccccc21`: the cytotoxicity is 10.4%.

Turning to `O=C(c1cc2nc(-c3ccco3)cc(C(F)(F)F)n2n1)N1CCN(c2ccccc2)CC1`, the cytotoxicity is -3%.

As to `CN1CC2(Cc3c1ccc1ccccc31)C(=O)OC(C)(C)OC2=O`, the cytotoxicity was 80.9% (active).

`C=CCn1c(=N)n(CC(=O)O)c2ccccc21`: the cytotoxicity is -15.2%.

`O=C(NCc1ccccn1)c1cc2cc(Br)ccc2oc1=O`: the cytotoxicity was 4.9%.

With `Cc1ccccc1NC(=O)c1ccc(F)c(S(=O)(=O)N2CCN(c3ccccn3)CC2)c1`, the cytotoxicity is -26.8%.

Consider `COc1ccc(-c2nc(C#N)c(NCCCN3CCOCC3)o2)cc1`, for which the cytotoxicity was -6.6%.

For the compound `COc1ccc2[nH]c(=O)c(CN(Cc3nnnn3Cc3ccc(F)cc3)CC3CCCO3)cc2c1` (stereo unspecified), the cytotoxicity is -39.9%.

For the compound `COc1cc(C(=O)NCCc2ccc(S(N)(=O)=O)cc2)cc(OC)c1OC`, the cytotoxicity is 3.4%.

As to `CC(=O)Nc1cc(C(F)(F)F)ccc1N1CCOCC1`, the cytotoxicity was 14.9%.

In the case of `CC(C)CC(=O)Nc1ccccc1N1CCCC1`, the cytotoxicity was -9.5%.

In the case of `CCOc1ccc(C2CC(=O)NC(SCC(=O)OC)=C2C#N)cc1` (stereo unspecified), the cytotoxicity was 5.6%.

For `O=C(CCn1c(=O)oc2ccccc21)N1CCN(c2ccccc2Cl)CC1`, the cytotoxicity is 56.7% (active).

As to `CCCc1cc(C(=O)Cc2ccc(F)cc2)c(O)cc1O`, the cytotoxicity was 78.8% (active).

With `CCCCNS(=O)(=O)c1ccc2nc(SCC(=O)c3ccc(C#N)cc3)[nH]c2c1`, the cytotoxicity was 5.7%.

On to `CCN(CC)c1ccc(C2Nc3cccc4cccc(c34)N2)c(O)c1`, for which the cytotoxicity was 30.4%.

As for `Oc1ccccc1C1Nc2cccc3cccc(c23)N1`, the cytotoxicity was -21.5%.

Turning to `Cc1cc(SCNC(=O)c2ccccc2)ncn1`, the cytotoxicity was -13%.

Regarding `CCOC(=O)CC12CN3CN(C1)CC(CC(=O)OCC)(C3)C2=O`, the cytotoxicity is -0.6%.

With `CC(C)Cc1cc(C(=O)NCc2cccs2)no1`, the cytotoxicity was -21.1%.

Regarding `CC(C)Oc1ccccc1C1CC(=O)Nc2cc3c(cc21)OCO3` (stereo unspecified), the cytotoxicity was 39.1%.

On to `Cc1ccc(-c2cc(-c3ccc(F)cc3)nc(N)c2C#N)o1`, for which the cytotoxicity is 20.1%.

With `O=C(Nc1nc(-c2cccnc2)cs1)c1ccc(S(=O)(=O)N2CCOCC2)cc1`, the cytotoxicity was -18.5%.

`CCOC(=O)c1ccc(NC(=O)N2CCN(S(C)(=O)=O)CC2)cc1`: the cytotoxicity was -1.4%.

As to `Cc1ccccc1-n1c(C)nc2ccccc21`, the cytotoxicity is -11.6%.

For the compound `O=C(CCCCn1c(=S)[nH]c2ccsc2c1=O)NCc1ccco1`, the cytotoxicity is -3%.

Turning to `c1ccc(CSc2nnc(-c3c[nH]c4ccccc34)o2)cc1`, the cytotoxicity is -3.6%.

For `Cc1nc2ccccc2c2oc(C(=O)NCc3ccccn3)cc12`, the cytotoxicity is 4.5%.

Regarding `COC(=O)c1ccc(NC(=O)CCN2CCN(c3ccccc3)CC2)cc1`, the cytotoxicity is 37.6%.

As for `CCC(c1nnnn1CCc1ccccc1)N(Cc1ccco1)Cc1cc2cc(C)cc(C)c2[nH]c1=O` (stereo unspecified), the cytotoxicity was 10.7%.

`CCSc1nc2c(c(=O)[nH]1)C(c1cccnc1)C(C(=O)OC)=C(C)N2` (stereo unspecified): the cytotoxicity was -19%.

As for `CC(=O)O[C@@]12CO[C@@H]1C[C@H](O)[C@@]1(C)C(=O)[C@H](O)C3=C(C)[C@@H](OC(=O)[C@H](O)[C@@H](NC(=O)OC(C)(C)C)c4ccccc4)C[C@](O)([C@@H](OC(=O)c4ccccc4)[C@H]21)C3(C)C`, the cytotoxicity was 51.5% (active).

Turning to `Cc1ccc2c(c1)c1c(n2CC(O)Cn2c(C)nc3ccccc32)/C(=N\O)CCC1` (stereo unspecified), the cytotoxicity was 113% (active).

Regarding `O=c1nc2n(c3ccccc13)Cc1ccccc1-2`, the cytotoxicity is -1.4%.

As to `COc1ccc(OC)c(-c2nc(C)sc2CC(=O)O)c1`, the cytotoxicity was -6.4%.

On to `CC(=O)N1CC=C2C(C#N)=C(N)C(C#N)(C#N)[C@H](c3ccoc3)[C@H]2C1`, for which the cytotoxicity is 9.7%.

Take `Oc1c(CN2CCc3ccccc3C2)cc(Cl)c2cccnc12`: the cytotoxicity was 7.8%.

Take `Cc1cc(=O)[nH]c(SCC2COC3(CCCCC3)O2)n1` (stereo unspecified): the cytotoxicity was -12.2%.

For the compound `OC(COCC1COc2ccccc2O1)CN1CCN(c2ccccn2)CC1` (stereo unspecified), the cytotoxicity was 6.2%.

In the case of `CCCCn1nc(NC(=O)c2cccs2)c2cc3cc(OC)ccc3nc21`, the cytotoxicity was 28.9%.

As to `CCOC(=O)c1ccc(N=c2sc(C(=O)OC)cc(=O)n2C2CC2)cc1`, the cytotoxicity is 23.6%.

As to `CCOCCSC1=C(C#N)C(c2cccs2)C(C(C)=O)=C(C)N1` (stereo unspecified), the cytotoxicity is 4.5%.

Take `O=C(Oc1ccc(Br)cc1)C1CC(=O)N(c2ccc(F)cc2)C1` (stereo unspecified): the cytotoxicity is -2.4%.

On to `O=C(Nc1ccc2nc(-c3ccc(Br)o3)[nH]c2c1)c1cccs1`, for which the cytotoxicity was 53.5% (active).

With `Cc1cc(C)c2nc(N3CCCN(C(=O)c4cnccn4)CC3)c(C#N)cc2c1`, the cytotoxicity is -0.7%.

Take `C=CCn1cnc2c(c1=O)c1nc3ccccc3nc1n2/N=C/c1cccc(OC)c1`: the cytotoxicity was 48.5%.

Turning to `O=S(=O)(Nc1ccc2c(c1)OCO2)c1cccs1`, the cytotoxicity was 15.6%.

For `Cn1c(CCCOc2ccc(Cl)cc2Cl)nnc1SCC(=O)Nc1nccs1`, the cytotoxicity is 1%.
